# Source: the supplement of paper PMC11634586
# Structures can show the parent of a compound that is named as a salt.
# Test system: NCI-H1688
# Assay: inhibition of cell viability relative to untreated control (fraction); higher = stronger growth inhibition, active = 0.5 or more
# Settings: 30 µM; 24 h
# Protocol: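 Natural product library (TargetMol, 640 compounds) screened on NCI-H1688 SCLC cells at 30 µM for 24 h; viability by CCK-8 absorbance at 450 nm, normalised to untreated control and expressed as inhibition rate (fraction). Compounds with >50% reduction in viability were selected as hits.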
row,SMILES,inhibition of cell viability
1,C=C1CC[C@H](O)C/C1=C/C=C1\CCC[C@]2(C)[C@@H]([C@H](C)/C=C/[C@H](C)C(C)C)CC[C@@H]12 [Vitamin D2],-0.0632 (inactive)
2,CC(=O)O[C@H]1C[C@@]2(C)[C@@H](C[C@@H](O)[C@H]3[C@@]4(C)CC[C@@H](O)[C@@H](C)[C@@H]4CC[C@@]32C)/C1=C(\CCC=C(C)C)C(=O)O [Fusidine],-0.0194 (inactive)
3,CC[C@]12CCCN3CCc4c(n(c5ccccc45)[C@@](O)(C(=O)OC)C1)[C@@H]32 [Vincamine],0.408 (inactive)
4,COc1ccc([C@@H]2CC(=O)c3c(O)cc(O)cc3O2)cc1O [Hesperetin],-0.0748 (inactive)
5,N[C@H]1C(O)O[C@H](CO)[C@@H](O)[C@@H]1O (stereo not given in full) [Glucosamine hydrochloride],0.0567 (inactive)
6,COc1c(O)cc2c(c1O)[C@@H]1O[C@H](CO)[C@@H](O)[C@H](O)[C@H]1OC2=O [Bengenin],0.0368 (inactive)
7,C[C@H]1[C@H](C)CC[C@]2(C(=O)O)CC[C@]3(C)C(=CC[C@@H]4[C@@]5(C)C[C@@H](O)[C@H](O)[C@@](C)(CO)[C@@H]5[C@H](O)C[C@]43C)[C@H]12 [Madecassic acid],-0.00715 (inactive)
8,Oc1cc(O)c2c(c1)O[C@H](c1ccc(O)c(O)c1)[C@@H](O)C2 [Cianidanol],0.298 (inactive)
9,COC1=CC(=O)C[C@@H](C)[C@]12Oc1c(Cl)c(OC)cc(OC)c1C2=O [Griseofulvin],0.615 (active)
10,O=C1c2cccc(O)c2C(=O)c2c(O)cc(CO)cc21 [Aloe-emodin],0.373 (inactive)
11,COc1ccc2[nH]cc(CCNC(C)=O)c2c1 [Melatonine],0.177 (inactive)
12,OCC1OC(OC2C(CO)OC(O)C(O)C2O)C(O)C(O)C1O [D-Cellobiose],-0.12 (inactive)
13,C=C(C)[C@@H]1CC[C@]2(C)CC[C@]3(C)[C@H](CC[C@@H]4[C@@]5(C)CC[C@H](O)C(C)(C)[C@@H]5CC[C@]43C)[C@@H]12 [Lupeol],0.287 (inactive)
14,CC(=O)C1=C(O)C=C2Oc3c(C(C)=O)c(O)c(C)c(O)c3C2(C)C1=O (stereo in doubt) [Usnic Acid],0.273 (inactive)
15,COC(=O)C1=CC[C@@]23CC[C@@H]([C@@](C)(/C=C/C=C(\C)C(=O)O)OC2=O)[C@@]3(OC(C)=O)CC1 [Pseudolaric Acid B],0.813 (active)
16,O=C1c2c(O)cc(O)cc2OC(c2ccc(O)c(O)c2)C1O (stereo not given) [Taxifolin (Dihydroquercetin)],0.086 (inactive)
17,C=CC1=C(C)/C(=C/c2[nH]c(Cc3[nH]c(/C=C4\NC(=O)C(C)=C4C=C)c(C)c3CCC(=O)O)c(CCC(=O)O)c2C)NC1=O [Bilirubin],0.0432 (inactive)
18,N[C@@H](Cc1c[nH]c2ccccc12)C(=O)O [L-Tryptophan],-0.199 (inactive)
19,O=C(O)[C@]1(O)C[C@@H](O)[C@@H](O)[C@H](O)C1 [Quinic acid],0.126 (inactive)
20,C/C=C(/C)C(=O)OC(C)(C)[C@@H]1Cc2c(ccc3ccc(=O)oc23)O1 [Columbianadin],0.338 (inactive)

row,SMILES,inhibition of cell viability
1,O=C1C[C@@H](c2ccccc2)Oc2cc(O)cc(O)c21 [Pinocembrin],-0.374 (inactive)
2,CC(C)=CCC/C(C)=C/CC/C(C)=C/CC/C(C)=C/CC/C(C)=C/CC/C(C)=C/CC/C(C)=C/CC/C(C)=C/CC/C(C)=C/CO [Solanesol],0.301 (inactive)
3,O=c1c(O)c(-c2ccc(O)c(O)c2)oc2cc(O)ccc12 [Fisetin],0.0255 (inactive)
4,Cc1nc(C)c(C)nc1C [Ligustrazine hydrochloride],-0.157 (inactive)
5,O=C(O)CCCCCCCC(O)C(O)CCCCCCO (stereo not given) [Aleuritic Acid],-0.54 (inactive)
6,Cc1cc(O)c2c(c1)C(=O)c1cc(O)cc(O)c1C2=O [Emodin],0.493 (inactive)
7,O=c1cc(-c2ccccc2)oc2cc(O)c(O)c(O)c12 [Baicalein],0.728 (active)
8,C[C@@H]1O[C@@H](Oc2c(-c3cc(O)c(O)c(O)c3)oc3cc(O)cc(O)c3c2=O)[C@H](O)[C@H](O)[C@H]1O [Myricetrin],-0.141 (inactive)
9,C[C@]12C[C@H](O)[C@H]3[C@@H](CCC4=CC(=O)CC[C@@]43C)[C@@H]1CC[C@@H]2C(=O)CO [Corticosterone],0.0335 (inactive)
10,NC[C@H]1O[C@H](O[C@H]2[C@H](O)[C@@H](O[C@H]3O[C@H](CO)[C@@H](O)[C@H](N)[C@H]3O)[C@H](N)C[C@@H]2N)[C@H](O)[C@@H](O)[C@@H]1O [Kanamycin sulfate],0.154 (inactive)
11,C[C@H](CCC(=O)NCC(=O)O)[C@H]1CC[C@H]2[C@@H]3[C@H](O)C[C@@H]4C[C@H](O)CC[C@]4(C)[C@H]3C[C@H](O)[C@]12C [Glycocholic acid],-0.11 (inactive)
12,CC1(C)[C@@H](O[C@H]2O[C@H](C(=O)O)[C@@H](O)[C@H](O)[C@H]2O[C@@H]2O[C@H](C(=O)O)[C@@H](O)[C@H](O)[C@H]2O)CC[C@]2(C)[C@H]3C(=O)C=C4[C@@H]5C[C@@](C)(C(=O)O)CC[C@]5(C)CC[C@@]4(C)[C@]3(C)CC[C@@H]12 [Monoammonium glycyrrhizinate],0.346 (inactive)
13,CC(=O)O[C@H]1C(=O)[C@@]2(C)[C@H]([C@H](OC(=O)c3ccccc3)[C@]3(O)C[C@H](OC(=O)[C@H](O)[C@@H](NC(=O)c4ccccc4)c4ccccc4)C(C)=C1C3(C)C)[C@]1(OC(C)=O)CO[C@@H]1C[C@@H]2O [Paclitaxel],0.555 (active)
14,COC(=O)[C@@H]1[C@H]2C[C@H]3c4[nH]c5ccccc5c4CCN3C[C@@H]2CC[C@@H]1O [Yohimbine hydrochloride],0.0994 (inactive)
15,O=C(O)[C@@H](O)[C@H](O)[C@H](O)[C@@H](O)C(=O)O [Mucic Acid],0.0761 (inactive)
16,O=c1ccc2cc(O)c(O)cc2o1 [Esculetin],0.643 (active)
17,O=C(O)C1=CO[C@@H](O[C@@H]2O[C@H](CO)[C@@H](O)[C@H](O)[C@H]2O)[C@@H]2C(CO)=CC[C@H]12 [Geniposidic Acid],-0.0628 (inactive)
18,C=C1C(=O)[C@]23[C@H](CC[C@@H]1[C@@H]2O)[C@]12CO[C@@]3(O)[C@H](O)[C@H]1C(C)(C)CC[C@@H]2O [Rubescensin A],0.984 (active)
19,COc1cc(C(=O)O)cc(OC)c1O [Syringic acid],0.0408 (inactive)
20,O=C1O[C@H]([C@H](O)CO)C([O-])=C1O.[Na+] [Sodium erythorbate],0.0513 (inactive)
